# Assay results reported in PubChem BioAssay (NCATS).
# Values joined by “and” are separate entries in the source; they are usually repeats but may differ in a detail not shown here. Equal values may be shown once. Results filed as inconclusive are left out. Active and inactive are the calls of the source. Unless noted, the call rests on the fitted dose curve; in most records, active means well fitted curve in the direction sought with a large enough effect; inconclusive means small, poorly fitted or top-dose-only effect, or another doubt; inactive means no such curve, though single readings can be large; an effect the other way counts as inactive or inconclusive. *1 amine or outer side, *2 acyl side, *3 side chain or, on linkers, in order; H or OH if unused. Where a SMILES comes first, the peptide text is derived from it. Bridges are numbered along the chain shown (N, C = ends). [ ]: non-standard residue; d: D form. The star is where a group is joined. pTerphenylCO(4''-OnC5H11) = CCCCCOc1ccc(-c2ccc(-c3ccc(C(=O)*)cc3)cc2)cc1; Orn(4R-OH,5R-OH) = O=C([C@H](C[C@@H](O)[C@@H](O)N[*:3])N[*:1])[*:2]; hTyr(3S-OH,4S-OH) = N[C@H](C(=O)O)[C@H](O)[C@@H](O)c1ccc(O)cc1; Pro(3S-OH,4S-Me) = C[C@H]1CN[C@H](C(=O)O)[C@H]1O; Hyp = O=C(O)[C@@H]1C[C@@H](O)CN1
# What was measured:
# [1] = molecular target: Cytochrome P450 2C9 (Homo sapiens) (UniProt P11712); assay: Cytochrome P450 family 2 subfamily C member 9 (CYP2C9) small molecule antagonists: luciferase biochemical (cell-free) qHTS assay (AID 1645842; active means well fitted curve in the direction sought with a large enough effect in the repeat runs; an effect the other way counts as inactive or inconclusive; further: nearly all actives have a fitted effect of over 55% in size; further: potency means the concentration at half of the fitted maximal effect; on activity change, negative = inhibition: on the % scale 0 is the no-effect control and ±100 the full control effect)
# Sequence of Cytochrome P450 2C9 (Homo sapiens) (P11712 whole entry, looked up): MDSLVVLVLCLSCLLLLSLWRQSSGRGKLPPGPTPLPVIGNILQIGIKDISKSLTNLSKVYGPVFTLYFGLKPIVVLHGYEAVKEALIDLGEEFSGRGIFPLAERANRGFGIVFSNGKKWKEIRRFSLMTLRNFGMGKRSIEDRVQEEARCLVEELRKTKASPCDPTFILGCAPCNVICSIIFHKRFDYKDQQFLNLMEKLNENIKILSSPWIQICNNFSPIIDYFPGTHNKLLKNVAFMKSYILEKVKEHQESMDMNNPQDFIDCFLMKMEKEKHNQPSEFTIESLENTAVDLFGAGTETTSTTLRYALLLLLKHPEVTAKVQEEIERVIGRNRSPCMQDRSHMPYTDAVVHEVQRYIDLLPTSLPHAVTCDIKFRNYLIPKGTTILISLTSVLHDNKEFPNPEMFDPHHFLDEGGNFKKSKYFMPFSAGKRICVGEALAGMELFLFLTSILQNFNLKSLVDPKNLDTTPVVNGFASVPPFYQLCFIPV
# Method in brief: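 Luminescence, after 20 min with luciferin detection reagent, reflected CYP2C9 turnover during a 1 h NADPH-driven reaction at 37C. Enzyme-substrate mix contained 0.4% bovine serum albumin and was preincubated with compound 10 min at room temperature.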
# [2] = Primary qHTS for inhibitors of nuclear receptor binding SET domain protein 2 (NSD2) in an isogenic RCH-ACV NSD2 p.E1099K mutant (9B) (AID 1645876); further: nearly all actives have a fitted effect of over 70% in size; further: potency means the concentration at half of the fitted maximal effect
# [3] = Primary qHTS for inhibitors of nuclear receptor binding SET domain protein 2 (NSD2) in an RCH-ACV wild type WT cells (2C) (AID 1645877); further: nearly all actives have a fitted effect of over 70% in size; further: potency means the concentration at half of the fitted maximal effect
# [4] = molecular target: Catechol O-methyltransferase (Homo sapiens) (UniProt P21964); assay: Confirmatory Screen for Target Class Profiling of Small Molecule Inhibitors of Methyltransferases (AID 1745852; calls by dose curve; further: potency means the concentration at half of the fitted maximal effect; on activity change, negative = inhibition: on the % scale 0 is the no-effect control and ±100 the full control effect); settings: MTase-Glo luminescence, SAH detection, recombinant enzyme; measured here: COMT max response; stronger effect = lower value
# Sequence of Catechol O-methyltransferase (Homo sapiens) (P21964 whole entry, looked up): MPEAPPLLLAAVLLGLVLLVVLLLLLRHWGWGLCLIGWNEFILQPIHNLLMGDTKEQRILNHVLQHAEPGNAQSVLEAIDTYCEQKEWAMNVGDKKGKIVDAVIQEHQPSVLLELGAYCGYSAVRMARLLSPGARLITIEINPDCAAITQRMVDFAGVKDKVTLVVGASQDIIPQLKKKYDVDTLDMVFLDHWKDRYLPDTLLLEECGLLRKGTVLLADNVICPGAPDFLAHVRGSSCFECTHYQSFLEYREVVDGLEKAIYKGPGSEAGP
# [5] = molecular target: Guanidinoacetate N-methyltransferase (Homo sapiens) (UniProt Q14353); assay: as above; settings: activity change, negative = inhibition: at 57.3 µM (top of the series) unless noted
# [6] = molecular target: Nicotinamide N-methyltransferase (Homo sapiens) (UniProt P40261); assay: as above; settings: MTase-Glo luminescence, SAH detection, recombinant enzyme; measured here: NNMT max response; stronger effect = lower value
# Sequence of Nicotinamide N-methyltransferase (Homo sapiens) (P40261 whole entry, looked up): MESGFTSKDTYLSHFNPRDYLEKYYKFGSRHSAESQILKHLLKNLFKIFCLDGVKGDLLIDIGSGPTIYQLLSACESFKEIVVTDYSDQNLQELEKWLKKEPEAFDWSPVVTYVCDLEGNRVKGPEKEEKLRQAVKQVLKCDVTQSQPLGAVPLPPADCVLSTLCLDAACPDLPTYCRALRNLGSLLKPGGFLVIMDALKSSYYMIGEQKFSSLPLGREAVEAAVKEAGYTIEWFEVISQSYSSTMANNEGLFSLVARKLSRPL
# [7] = molecular target: Phenylethanolamine N-methyltransferase (Homo sapiens) (UniProt P11086); assay: as above; settings: MTase-Glo luminescence, SAH detection, recombinant enzyme; measured here: PNMT max response; stronger effect = lower value
# Sequence of Phenylethanolamine N-methyltransferase (Homo sapiens) (P11086 whole entry, looked up): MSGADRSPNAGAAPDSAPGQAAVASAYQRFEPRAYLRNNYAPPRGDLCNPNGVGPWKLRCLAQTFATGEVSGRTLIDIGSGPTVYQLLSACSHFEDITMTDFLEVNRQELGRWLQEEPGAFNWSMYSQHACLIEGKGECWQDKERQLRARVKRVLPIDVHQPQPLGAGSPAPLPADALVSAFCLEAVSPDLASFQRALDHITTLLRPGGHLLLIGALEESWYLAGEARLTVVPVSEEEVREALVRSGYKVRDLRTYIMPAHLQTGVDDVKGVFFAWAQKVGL
# [8] = NCATS anti-infectives library activity on HEK293 viability as a counter-qHTS vs the C. elegans viability qHTS (AID 1745854); further: on the % scale 0 is the no-effect control and ±100 the full control effect
# Method in brief: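 HEK293 cells, 1500 per well, exposed 24 hr at 37C in 5% CO2 to compounds in a 1:5 titration, up to 41.7 uM final. Viability read as CellTiter-Glo luminescence after 10 min at room temperature.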
# [9] = molecular target: N-terminal Xaa-Pro-Lys N-methyltransferase 1 (Homo sapiens) (UniProt Q9BV86); assay: Confirmatory qHTS for Inhibitors of N-terminal methyltransferase 1 (NTMT1): MTaseGlo Assay (AID 1645874);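 further: luminescence from SAH made as NTMT1 methylates SPKRIA peptide using SAM; 0% = DMSO control and -100% = no-enzyme control; nearly all actives have a fitted effect of over 65% in size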
# Sequence of N-terminal Xaa-Pro-Lys N-methyltransferase 1 (Homo sapiens) (Q9BV86 whole entry, looked up): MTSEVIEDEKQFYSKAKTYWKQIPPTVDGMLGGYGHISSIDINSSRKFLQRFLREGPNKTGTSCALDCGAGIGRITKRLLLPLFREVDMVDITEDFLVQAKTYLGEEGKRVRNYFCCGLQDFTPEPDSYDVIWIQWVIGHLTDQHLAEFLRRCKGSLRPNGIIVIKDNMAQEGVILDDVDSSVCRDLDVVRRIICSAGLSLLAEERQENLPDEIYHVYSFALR
# Method in brief: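 NTMT1 (125 nM) preincubated 15 min with compound and 100 uM SAM, then 1 uM SPKRIA peptide added for 30 min at room temperature. SAH detected by MTase-Glo luminescence; normalized to no-enzyme and DMSO controls, fitted to 4-parameter Hill.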
smiles,measurement,setting,value
c1cc(NCCc2c[nH]c3ccccc23)cc(Nc2ccncc2)c1,Potency,[1],0.674 µM (active)
same,Potency,[2],7.28 µM (active)
same,Potency,[3],3.25 µM (active)
same,activity,[4],-7.79%
same,Potency,[5],48.2 µM (active)
same,activity,[6],-26%
same,activity,[7],-13.2%
O=C1NC(=O)C(c2cnc3ccccn23)=C1c1cn2c3c(cc(F)cc13)CN(C(=O)N1CCCCC1)CC2,Potency,[1],12 µM (active)
same,Potency,[2],5.2 nM (active) and 9.3 nM (active)
same,Potency,[3],5.2 nM (active) and 10.5 nM (active)
same,activity,[4],-28.3%
same,"activity change, negative = inhibition",[5],-13.3%
same,activity,[6],-51.2%
same,activity,[7],-20.8%
COc1ccccc1N1CCN(c2ncnc3n[nH]c(Br)c23)CC1,Potency,[1],7.56 µM (active)
same,Potency,[2],23 µM (active)
same,Potency,[3],16.3 µM (active)
same,activity,[4],-8.96%
same,"activity change, negative = inhibition",[5],-0.635%
same,activity,[6],-42.7%
same,activity,[7],-19.8%
Cn1cc(-c2ccc(F)c(C(F)(F)F)c2)nc1C1CCN(c2ncnc3[nH]ncc23)CC1,Potency,[1],inactive
same,Potency,[2],inactive
same,Potency,[3],inactive
same,activity,[4],2.12%
same,"activity change, negative = inhibition",[5],1.12% [at 9.47 µM]
same,activity,[6],-37.5%
same,activity,[7],-1.21%
CN1CC2CN(c3ccc4oc5ccccc5c(=O)c4c3)CC2C1 (stereo not given),Potency,[1],inactive
same,Potency,[3],12.6 µM (active)
CC(C)(C[C@@](O)(Cc1cc2ccncc2[nH]1)C(F)(F)F)c1cc(F)ccc1O,Potency,[1],0.301 µM (active)
same,Potency,[2],10.3 µM (active)
same,Potency,[3],0.163 µM (active)
same,activity,[4],1.72%
same,"activity change, negative = inhibition",[5],0%
same,activity,[6],-1.53%
same,activity,[7],-1.87%
CN(C)C(=O)Nc1cccc(-c2ccc(N(C)C)cc2)c1,Potency,[1],23.9 µM (active)
same,Potency,[2],inactive
same,Potency,[3],inactive
same,outcome,[8],inactive
Cc1nc(C#Cc2ccnc(Cl)c2)c(C)n1-c1ccc(F)cc1,Potency,[1],inactive
same,Potency,[2],11.5 µM (active)
same,Potency,[3],11.5 µM (active)
same,activity,[4],-47.3%
same,Potency,[5],30.4 µM (active)
same,activity,[6],-47.6%
same,activity,[7],-47.9%
Fc1ccc(N2CCCCC2)c(NC(=S)c2ccncc2)c1,Potency,[1],6.01 µM (active)
same,Potency,[2],10.3 µM (active)
same,Potency,[3],12.9 µM (active)
same,activity,[4],-6%
same,"activity change, negative = inhibition",[5],2.26%
same,activity,[6],-9.58%
same,activity,[7],-11.8%
CCCC(=O)C1(c2ccccc2)CCN(C(=O)[C@@H](Cc2ccc(OC)cc2)NC(=O)[C@@H](N)Cc2cncn2C)CC1,Potency,[1],19 µM (active)
same,Potency,[3],18.3 µM (active)
CCCCNc1ncc(-c2ccc(CN3CCOCC3)cn2)c(NC2CCC(O)CC2)n1 (stereo not given),Potency,[1],inactive
same,Potency,[3],632 nM (active) and 1.15 µM (active)
O=C(NCCN1CCC(n2c(=O)[nH]c3ccccc32)CC1)c1ccc2ccccc2c1,Potency,[1],7.56 µM (active)
same,Potency,[3],16.3 µM (active)
Cc1c(C(=O)NCc2cccnc2)nn(-c2ccc(Cl)cc2Cl)c1-c1ccc(Cl)cc1,Potency,[1],5.35 µM (active)
same,Potency,[3],20.5 µM (active)
CCCC(CCC)C(N)=O,Potency,[1],inactive
same,outcome,[8],inactive
C[C@@H]1CCCN1CCc1cc2cc(-c3ccc(C#N)cc3)ccc2o1,Potency,[1],inactive
same,Potency,[3],20.5 µM (active)
"CCCCCOc1ccc(-c2ccc(-c3ccc(C(=O)N[C@H]4C[C@@H](O)[C@@H](O)NC(=O)[C@@H]5[C@@H](O)[C@@H](C)CN5C(=O)[C@H]([C@@H](C)O)NC(=O)[C@H]([C@H](O)[C@@H](O)c5ccc(O)cc5)NC(=O)[C@@H]5C[C@@H](O)CN5C(=O)[C@H]([C@@H](C)O)NC4=O)cc3)cc2)cc1 ({pTerphenylCO(4''-OnC5H11)}-[Orn(4R-OH,5R-OH)]T[Hyp][hTyr(3S-OH,4S-OH)]T[Pro(3S-OH,4S-Me)]; lactam 1-C)",Potency,[9],inactive
same,Potency,[2],inactive
CC(C)c1cc2c(N3CCN(C4=NCC(C)(C)S4)CC3)ncnc2s1,Potency,[1],inactive
same,activity,[4],-1.24%
same,"activity change, negative = inhibition",[5],0.38%
same,activity,[6],-65.8%
same,activity,[7],-7.2%
Cc1cc(C)cc(-c2cnc3cc(Cl)c(-c4cccc(O)c4)cc3c2OCCCN)c1,Potency,[1],1.2 µM (active)
same,Potency,[3],16.3 µM (active)
same,activity,[4],-38.4%
same,Potency,[5],42.9 µM (active)
same,activity,[6],-83.8%
same,activity,[7],-37.3%
